The text below walks through data of PubChem BioAssay AID463173 (ICCB-Longwood Screening Facility, Harvard Medical School, 2010).

Screen size: about 52,000 compounds; about 4,300 (8.3%) were called active. Cut-off read from the data, not from the text of the source: active = survival mostly below about 52% (no sharp cut-off); inactive = mostly above about 56%. For the sample, actives were picked, then their nearest neighbours and some compounds at random.

The subject of the experiment is DeltatarO mutant. Put plainly: growth inhibition of S. aureus wild type versus tarO mutant, primary screen, teichoic acid synthesis inhibitors, RN4220, OD600 (AID 463173). Conditions: OD600, 18 h, hits give low values, screened at 18.75 µg/mL (by protocol).
Take `O=C(Nc1cccc(NC(=O)c2ccccc2F)c1)c1ccccc1`: the survival is 77% (inactive).
Under `CN(C)c1ccc(C(CNC(=O)COc2ccc(Cl)cc2)N2CCOCC2)cc1` (stereo not given) stands 55% (inactive).
To `Cc1ccc(-c2nnc(Nc3ccc(S(N)(=O)=O)cc3)c3ccccc23)cc1S(=O)(=O)N1CCCCC1` belongs 103% (inactive); to `COc1ccc(OCc2ccc(-c3nc(C#N)c(NCc4cccnc4)o3)o2)cc1`, 56% (inactive); to `O=C(CCCn1c(=O)c2cccn2c2ccccc21)NCc1ccccc1Br`, 43% (active).
In the case of `CCN1CCN(c2oc(/C=C/c3cc(OC)c(OC)c(OC)c3)nc2C#N)CC1`, the survival is 72% (inactive).
Regarding `Cc1ccc(NC(=O)c2oc3ccccc3c2NC(=O)c2ccccc2C)cc1`, the survival was 79% (inactive).
To `Cc1ccccc1CNC(=O)C(=O)NCC(c1ccco1)S(=O)(=O)c1ccccc1` (stereo not given) belongs 92% (inactive); to `COc1cccc(-c2[nH]c3c(c2-c2c(-n4cccc4)n(C)c(=O)[nH]c2=O)c(=O)[nH]c(=O)n3C)c1`, 63% (active); to `Cc1ccc2c(CC(=O)Nc3cccc(C(F)(F)F)c3)coc2c1`, 1% (active).
In the case of `Cc1cc(C)n(-c2nc3ccccc3nc2Nc2ccc(Cl)cc2Cl)n1`, the survival is 75% (inactive).
Under `COc1ccc(NC(=O)c2sc3nc(-c4cc5ccc(OC)cc5oc4=O)[nH]c(=O)c3c2C)cc1` stands 46% (active).
To `CCC(=O)N1CCc2cc(S(=O)(=O)NC(Cc3ccccc3)C(=O)Nc3ccccc3C)ccc21` (stereo not given) belongs 118% (inactive).
Under `COc1ccccc1NC(=O)C1=C(C)Nc2nc(SCc3ccccc3)nn2C1c1ccccn1` (stereo not given) stands 65% (inactive).
Regarding `CCc1cccc(C)c1Nc1c(-c2cccc(O)c2)nc2sccn12`, the survival was 105% (inactive).
As to `O=C(O)CCC(=O)Nc1ccncc1`, the survival is 92% (inactive).
Consider `CCOC(=O)c1c(NC(=O)CCCOc2ccc(C(C)(C)C)cc2)sc2c1CCC2`, for which the survival is 9% (active).
On to `Cc1ccccc1Nc1c(-c2ccc(Cl)cc2)nc2c(C)cccn12`, for which the survival was 69% (inactive).
For the molecule `CCc1ccccc1NC(=O)CCC(=O)N1CC(C)Oc2ccc(C)cc21` (stereo not given), the survival was 62% (inactive).
To `CCOc1ccc(NC(=O)c2ccc3c(=O)n4c(nc3c2)CCCCC4)cc1` belongs 139% (inactive).
Under `C=Cn1c(C)c(C(C#N)=C(C#N)C#N)c2c1CCCC2` stands 2% (active); under `COc1ccc(OC)c(-c2cc(C(=O)Nc3cccc(Cl)c3C)no2)c1`, 2% (active); under `CN(C(=O)c1cc2sccc2n1Cc1ccc(F)cc1)C1CCCCC1`, 88% (inactive).
Take `Cc1ccccc1OCCSc1nc2ccc(NC(=O)c3ccccc3)cc2s1`: the survival was 57% (inactive).
In the case of `COc1ccc(Nc2nc3ccccc3nc2NS(=O)(=O)c2ccc(Cl)cc2)cc1OC`, the survival was 29% (active).
Under `CCOC(=O)c1noc2ncnc(N3CCC(C)CC3)c12` stands 75% (inactive); under `CCOc1ccc(-n2c(=O)c3c(C)c(C(=O)N(C)C)sc3n(CC(=O)Nc3c(C)cc(C)cc3C)c2=O)cc1`, 72% (inactive).
Under `COc1ccc(NC(=O)N2CCN3CCCCC3C2)cc1OC` (stereo not given) stands 99% (inactive); under `CCOC(=O)c1c(-c2ccccc2)oc2cc(Br)c(OCC(N)=O)cc12`, 79% (inactive).
`O=C(CCc1ccccc1)NCc1ccc2c(c1)CCN2C(=O)c1ccc(Cl)cc1`: the survival was 77% (inactive).
Under `O=C(NCCN1CCN(c2ccccc2)CC1)Nc1ccccc1Br` stands 87% (inactive).
For the molecule `Cc1ccc2nc(N(Cc3cccnc3)C(=O)C3COc4ccccc4O3)sc2c1` (stereo not given), the survival is 94% (inactive).
Under `O=C(NCc1ccccc1F)C(=O)NCC(c1ccco1)S(=O)(=O)c1cccs1` (stereo not given) stands 25% (active).
To `Cc1ccccc1-c1noc(-c2ccccc2OCC(=O)Nc2ccccc2[N+](=O)[O-])n1` belongs 45% (inactive).
Under `O=S1(=O)C=C(Sc2nnnn2-c2ccccc2)c2ccccc21` stands 4% (active); under `Cc1ccc(NC(=O)Cn2nnc3sc(-c4ccccc4)cc3c2=O)cc1Cl`, 52% (inactive).
Consider `COc1ccc(C(=O)Nc2ccccc2C(=O)OCc2cc(=O)n3c4c(sc3n2)CCCC4)cc1`, for which the survival is 72% (inactive).
Under `Cc1ccccc1Cn1c(C)c(CNCc2ccccc2)c(C(=O)O)c1C` stands 84% (inactive); under `CN1CCc2c(sc(N)c2C(=O)O)C1`, 80% (inactive).
Under `O=C(CN1CCC(n2nnc3ccccc32)CC1)N(C1CCCCC1)C1CCCCC1` stands 100% (inactive).
As for `Cc1ccc(NC(=O)Cn2c(=O)n(CCCCCC(=O)NCc3ccc(F)cc3)c(=O)c3sccc32)c(C)c1`, the survival is 66% (inactive).
Under `CCN(CC)C(=O)c1cc2c(n(-c3ccc(OC)cc3)c1=O)CC(C)(C)CC2=O` stands 70% (inactive).
With `CN1C(=O)CC(NCCc2ccc(S(N)(=O)=O)cc2)C1=O` (stereo not given), the survival was 72% (inactive).
Take `COc1ccc(-c2cn3nc(SCC(=O)Nc4ccc(C)c(Cl)c4)ccc3n2)cc1`: the survival was 94% (inactive).
For `Cc1ccc(NC(=O)c2ccc(CNS(=O)(=O)c3ccc4c(c3)C(C)(C)C(=O)N4C)cc2)cc1C`, the survival was 62% (inactive).
Under `COc1ccccc1-c1noc(-c2ccc(NC3CCCC3)c([N+](=O)[O-])c2)n1` stands 43% (active); under `Cn1nnc2c(N3CCN(c4ccccc4)CC3)ncnc21`, 74% (inactive).
For `COc1cc(C(=O)Nc2sc3c(c2C(N)=O)CCC(C)C3)cc(OC)c1OC` (stereo not given), the survival is 53% (inactive).
Under `COc1ccc(CNC(=O)c2cnn(-c3ccccc3)c2-n2cccc2)cc1OC` stands 113% (inactive); under `Cc1csc2nc(COC(=O)c3cccc(NC(=O)COc4ccccc4Cl)c3)cc(=O)n12`, 88% (inactive).
Under `CCc1cccc(C)c1Nc1c(-c2ccc(F)cc2)nc2sccn12` stands 35% (inactive); under `COc1ccc(C(=O)NCC(c2cccnc2)N2CCN(c3ccccc3F)CC2)cc1OC` (stereo not given), 86% (inactive); under `Cc1ccc(NC(=O)c2c(NC(=O)c3ccc(F)cc3)sc3c2CCCC3)cc1C`, 67% (inactive).
To `Cc1nc2c(-c3ccccc3)c(C)[nH]n2c(=O)c1Cc1ccc(Br)cc1` belongs 7% (active); to `O=C(O)c1cc2nc3c(c(C(F)(F)F)n2n1)CCC3`, 89% (inactive).
`COc1ccc(N2CCN(C(=O)Nc3ccc(Cl)cc3)CC2)cc1`: the survival was 168% (inactive).
To `CCOc1ccccc1N1CCN(C(=O)C2CCN(Cc3ccc(OC)cc3)CC2)CC1` belongs 98% (inactive); to `CCCN(CCC)S(=O)(=O)c1ccc(C(=O)N2CCC(=O)c3ccccc32)cc1`, 94% (inactive); to `CCCn1c2ccccc2c2cnn(CC(=O)Nc3ccc(C)cc3Br)c(=O)c21`, 94% (inactive).
Turning to `CC(C)Oc1ccc(CNC(=O)c2ccc(NC(=O)N3CCSc4ncccc43)cc2)cc1`, the survival is 6% (active).
Regarding `CCOC(=O)c1scc(-c2ccccc2)c1S(=O)(=O)Nc1ccc(N(C)C)cc1`, the survival is 86% (inactive).
Under `COc1ccc(CCNC(=O)Cc2c(C)c3c(cc(C)c4c(C)c(C)oc43)oc2=O)cc1OC` stands 83% (inactive).
For `COc1cccc(NC(=O)C(=O)NCC(c2ccc3c(c2)OCO3)N2CCOCC2)c1` (stereo not given), the survival was 49% (inactive).
To `COc1cccc(-n2c(SCC(N)=O)nc3c(oc4ccccc43)c2=O)c1` belongs 67% (inactive); to `CCOc1ccc(NC(=O)CC2C(=O)OCCN2CC)cc1` (stereo not given), 56% (inactive).
To `Nc1nc(SC#CC(F)(F)F)ns1` belongs 13% (active); to `CCc1ccccc1NC(=O)C1CCC(CNS(=O)(=O)c2ccc3c(c2)CC(C)N3C(C)=O)CC1` (stereo not given), 91% (inactive); to `Cc1cccc(N(C)S(=O)(=O)c2ccc3c(c2)NC(=O)CC(=O)N3)c1`, 86% (inactive).
Under `CCOc1ccccc1NC(=O)CN1c2ccccc2S(=O)(=O)c2ccccc21` stands 37% (active); under `CC1=Nc2cc(C(=O)NC3CCCC3)ccc2Sc2ccc(Br)cc21`, 57% (inactive).
With `Cc1cccc2sc(N(Cc3cccnc3)C(=O)CCc3ccccc3)nc12`, the survival was 117% (inactive).
Regarding `CCOC(=O)c1c(C)c(C(=O)NCCc2ccc(OC)cc2)c(C)n1C`, the survival was 99% (inactive).
To `CCN(c1ccc(C)cc1)S(=O)(=O)c1nnc(NC(=O)c2cccs2)s1` belongs 14% (active).
Regarding `CCN(CC)c1cc(C)c2cc(NC(=O)c3cccc(OC)c3OC)ccc2n1`, the survival was 95% (inactive).
In the case of `CC(=O)Nc1nonc1-c1nnc(SCC(=O)Nc2cc(C)cc(C)c2)n1-c1ccccc1`, the survival is 50% (inactive).
To `Cc1ccc(Cn2ccn(Cc3ccc(C)cc3)c(=O)c2=O)cc1` belongs 97% (inactive); to `COc1ccc2nc3sc(C(=O)NCCc4ccc(Cl)cc4)cc3cc2c1`, 103% (inactive).
In the case of `O=C(Cn1c(=O)n(-c2ccccc2Cl)c(=O)c2sc3ccccc3c21)N1CCCC1`, the survival was 80% (inactive).
As to `CCCCN(CCCC)CCCNC(=O)c1ccc2nc(N3CCCCC3)sc2c1`, the survival is 102% (inactive).
To `Cc1cccn2c(=O)c(/C=C(\C#N)c3nc4ccccc4n3C)c(Oc3ccc(Br)cc3)nc12` belongs 69% (inactive); to `CCOc1ccc(C(=O)N2CCc3cc(OC)c(OC)cc3C2COc2ccc3c(C)cc(=O)oc3c2)cc1OCC` (stereo not given), 57% (inactive); to `CCCCOc1ccc(C(=O)NCCc2csc(-c3ccc(OC)cc3)n2)cc1`, 108% (inactive).
In the case of `CCOc1ccc(-c2cc(NC(=O)Nc3cccc(C(C)=O)c3)c(C(=O)OC)s2)cc1`, the survival is 53% (inactive).
`CCc1ccc2[nH]c(=O)c(C(c3nnnn3C3CCCC3)N(Cc3ccccc3)Cc3ccco3)cc2c1` (stereo not given): the survival is 104% (inactive).
Under `O=C(O)CCc1ccco1` stands 98% (inactive); under `COc1ccc(NC(=O)CCS(=O)(=O)c2nc(-c3ccc4c(c3)OCO4)cc(C(F)(F)F)n2)cc1`, 103% (inactive); under `CC(C)Oc1ccc(CNC(=O)c2ccc(CS(=O)c3cccc(Cl)c3)o2)cc1` (stereo not given), 52% (active).
Under `CCOC(=O)c1cccc(NC(=O)CCn2c(=O)oc3ccccc32)c1` stands 39% (active); under `CCC(C)(C)n1nnnc1CN(Cc1ccc(Cl)cc1)CC1CCCO1` (stereo not given), 76% (inactive); under `O=C(Nc1cccc(Cl)c1)c1cc(-c2ccc3c(c2)OCCO3)on1`, 103% (inactive).
In the case of `COc1ccccc1-c1noc(CCCC(=O)Nc2cc(C)ccc2C)n1`, the survival was 54% (inactive).
Under `COc1ccc(NC(=O)CN(C)S(=O)(=O)c2cnc[nH]2)cc1` stands 95% (inactive); under `Cc1ccccc1-c1noc(-c2ccc(NCc3cccnc3)c([N+](=O)[O-])c2)n1`, 98% (inactive); under `CC1CCc2nc3ncn(Cc4cccc(F)c4)c(=O)c3cc2C1` (stereo not given), 102% (inactive).
As to `CCCN1C(=O)C2(c3ccccc31)c1c(oc3ccc(C)cc3c1=O)C(=O)N2CCOC` (stereo not given), the survival was 60% (inactive).
